A selection: hits, their analogues and other compounds. The true share with any hit is near 0.45%.
sEH act = soluble epoxide hydrolase activators, primary screen, biochemical, human sEH; AID 717, 2007; activation, % at 2 µM; purified human sEH enzymatic activity, activator screen; 91,000 tested, 0.04% active; Bifunctional epoxide hydrolase 2 (Homo sapiens), P34913; in the data active means activation above about 37%
Smad3 inh = Smad3/FoxH1 peptide binding inhibitors, primary screen, biochemical, TR-FRET. TR-FRET Smad3/Dy647-FoxH1 peptide binding, europium anti-His. inhibition, % at 25 µM. 88,000 tested, 0.29% active;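 active means compounds that reduce the energy-transfer binding signal between the protein and its labelled peptide by more than half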
Target sequence (P84022 whole entry, looked up): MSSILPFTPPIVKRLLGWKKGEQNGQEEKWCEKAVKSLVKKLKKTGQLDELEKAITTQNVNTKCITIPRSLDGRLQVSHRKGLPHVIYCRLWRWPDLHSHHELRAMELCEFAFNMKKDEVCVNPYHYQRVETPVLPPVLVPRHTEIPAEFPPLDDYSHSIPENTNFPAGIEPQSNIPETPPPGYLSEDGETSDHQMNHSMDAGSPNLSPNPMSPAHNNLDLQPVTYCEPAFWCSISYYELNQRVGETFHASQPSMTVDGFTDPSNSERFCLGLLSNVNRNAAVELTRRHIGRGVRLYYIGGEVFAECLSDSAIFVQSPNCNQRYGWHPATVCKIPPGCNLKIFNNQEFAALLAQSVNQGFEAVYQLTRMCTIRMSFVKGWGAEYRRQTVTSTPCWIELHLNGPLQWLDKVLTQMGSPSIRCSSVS
sEH inhibitor = soluble epoxide hydrolase inhibitors, primary screen, biochemical, human sEH | 91,000 tested, 0.34% active | Bifunctional epoxide hydrolase 2 (Homo sapiens), P34913 | inhibition, % at 2 µM | recombinant human sEH enzymatic activity assay; in the data active means inhibition above about 80%
Numbers stand for hits; [ ] = remark or other dose.

What do the screens show for `CCN(CCCNC(=O)C1CCN(S(=O)(=O)CC)CC1)c1ccccc1`?
Smad3 inh: inactive

Results for Cc1cc(C)cc(NC(=O)Nc2ccc3c(c2)N(C)C(=O)CS3)c1 ?
sEH act: inactive; Smad3 inh: inactive; sEH inhibitor: inactive

Results for O=C1C2ON(c3ccccc3)C(c3ccccc3F)C2C(=O)N1c1ccccc1 (stereo not drawn) ?
sEH act: inactive; Smad3 inh: inactive; sEH inhibitor: inactive

How did CC(C)Oc1cc(O)c2c(c1)OCC=C2CCC(=O)O do in these assays?
Smad3 inh: inactive

What do the screens show for `COc1ccc2c3c(ccc2c1)N[C@H](C(=O)O)CC3`?
Smad3 inh: inactive

Results for Cc1cc(NC(=O)CSc2ccc(-c3nc4cc(C)c(C)cc4[nH]3)cn2)no1 ?
sEH act: inactive; Smad3 inh: inactive; sEH inhibitor: inactive

Results for CCOC(=O)c1sc(NC(=O)c2ccccc2)cc1C ?
sEH act: inactive; sEH inhibitor: inactive

Results for CC(C)=C[C@H]1[C@H](COC(=O)c2ccccc2Cl)C1(C)C ?
Smad3 inh: inactive

How did O=c1cc(CNC2CCCCC2)c2ccccc2[nH]1 do in these assays?
sEH act: inactive; Smad3 inh: inactive; sEH inhibitor: inactive

How did CC(=O)Nc1ccccc1C(=O)C(=O)O do in these assays?
sEH act: inactive; sEH inhibitor: inactive

Results for O=C(O)c1[nH]c2ccccc2c1-c1ccccc1 ?
sEH act: inactive; Smad3 inh: 80[fluorescence artefact?]; sEH inhibitor: inactive

Results for CCC(=O)N1CCc2cc(S(=O)(=O)CCC(=O)NCCC3=CCCCC3)ccc21 ?
sEH act: inactive; Smad3 inh: inactive; sEH inhibitor: 86

Results for Cc1sc2nc(C)n(/N=C/c3ccccc3)c(=O)c2c1C ?
sEH act: 38.1; Smad3 inh: inactive; sEH inhibitor: inactive

What do the screens show for `O=C(CSc1nc2c(c(=O)n1-c1ccc(Br)cc1)SCC2)Nc1nccs1`?
sEH act: 47; Smad3 inh: inactive; sEH inhibitor: inactive

What do the screens show for `O=C(O)/C(Cc1ccnc2ccccc12)=N\O`?
Smad3 inh: inactive

What do the screens show for `CN(C)[C@H]1C(=O)C(C(=O)NCN2CCCC2)=C(O)[C@@]2(O)C(=O)C3=C(O)c4c(O)cccc4[C@](C)(O)[C@H]3C[C@H]12`?
Smad3 inh: inactive

Results for CCc1ccccc1NC(=O)/C(=C/c1ccco1)c1ccccc1 ?
sEH act: inactive; Smad3 inh: 80.7[fluorescence artefact?]; sEH inhibitor: inactive

How did O=C(NCc1cccs1)C1CCN(S(=O)(=O)c2ccc(Br)s2)CC1 do in these assays?
sEH act: inactive; Smad3 inh: inactive; sEH inhibitor: inactive

How did Nc1nc2c(c(=O)[nH]1)CN(c1ccc(S(N)(=O)=O)cc1)CN2 do in these assays?
Smad3 inh: inactive

How did COC(=O)c1[nH]c2ccccc2c1NC(=O)CN1CCN(c2cccc(Cl)c2)CC1 do in these assays?
sEH act: inactive; Smad3 inh: inactive; sEH inhibitor: inactive

What do the screens show for `Cc1cc(C)c2nc3c(c([C@H](O)[C@@H]4CCCCN4)c2c1)CC/C3=C\c1ccc(Cl)cc1`?
Smad3 inh: inactive

What do the screens show for `CC(C)(C)CC(C)(C)c1ccc(O)c(CN2CCN(CCC#N)CC2)c1`?
sEH act: inactive; Smad3 inh: inactive; sEH inhibitor: inactive

How did COC(=O)c1[nH]c2cccc(OC)c2c1NC(=O)CCN1CCN(c2cccc(Cl)c2)CC1 do in these assays?
sEH act: 114.4; Smad3 inh: inactive; sEH inhibitor: inactive

What do the screens show for `NS(=O)(=O)c1ccc(N=Nc2c[nH]c(=O)c(O)c2)cc1`?
Smad3 inh: 78

How did CCS(=O)CCSC(=N)N (stereo not drawn) do in these assays?
sEH act: inactive; Smad3 inh: inactive; sEH inhibitor: inactive

Results for O=C(c1ccco1)N1CCC(c2nc(-c3ccccc3Cl)no2)CC1 ?
sEH act: inactive; Smad3 inh: inactive; sEH inhibitor: inactive

Results for Cc1cc2nc(-c3ccc(SCC(=O)N4CCc5ccccc54)nc3)[nH]c2cc1C ?
sEH act: inactive; sEH inhibitor: 84.8

Results for O=C(CSc1nc2c(c(=O)n1-c1ccc(Cl)cc1)SCC2)Nc1nccs1 ?
Smad3 inh: inactive

Results for O=C(O)CCC(=O)c1ccc[nH]1 ?
Smad3 inh: inactive

Results for COC(=O)c1[nH]c2cccc(OC)c2c1NC(=O)CN1CC2(C)CC1CC(C)(C)C2 (stereo not drawn) ?
sEH act: inactive; Smad3 inh: 66.5[fluorescence artefact?]; sEH inhibitor: inactive

What do the screens show for `O[C@@H](C1=C/C(=C\c2ccncc2)c2ccccc21)c1ccncc1`?
Smad3 inh: 76.3

Results for OC[C@@H]1CCC[C@H](n2cnc3c(=S)nc[nH]c32)O1 ?
Smad3 inh: 55

What do the screens show for `CCn1nc(CC(=O)Nc2ccc(-n3cnnn3)c(OC)c2)c2ccccc2c1=O`?
sEH act: inactive; Smad3 inh: inactive; sEH inhibitor: inactive

What do the screens show for `COc1cc2c(cc1O)[C@@H](c1cc(O)c(O)c(OC)c1)[C@](O)(C(=O)O)[C@@H](CO)[C@@H]2O`?
Smad3 inh: inactive

Results for Cc1ccc2[nH]c(C(=O)O)c(-c3ccccc3)c2c1 ?
sEH act: inactive; Smad3 inh: inactive; sEH inhibitor: inactive

Results for C=CCN1C(c2ccccc2)=CS/C1=C(\C#N)c1nnc2n1CCCCC2 ?
Smad3 inh: 51

How did Oc1cc(CN2COc3ccccc32)c(O)cc1CNC1CCCCC1 do in these assays?
Smad3 inh: 74

What do the screens show for `CCC(=O)Nn1cnc2c(c1=O)C1(CCCCC1)Cc1ccccc1-2`?
sEH act: inactive; Smad3 inh: inactive; sEH inhibitor: inactive

Results for O=C(c1ccco1)N1CCC(c2nc(-c3ccc(F)cc3)no2)CC1 ?
sEH act: inactive; Smad3 inh: inactive; sEH inhibitor: inactive

Results for CC(C)(C)c1ccc(C(=O)N2CCC(C(=O)NCCC3=CCCCC3)CC2)cc1 ?
sEH act: inactive; sEH inhibitor: 86

How did COc1cc(O)c2c(O)c3c(c4c2c1[C@]1(C4)C(C)=CCCC1(C)C)[C@H](O)[C@@]1(O)CC(=O)C(C(N)=O)=C(O)[C@]1(O)C3=O do in these assays?
Smad3 inh: inactive

How did O=C(O)c1ccc(N2C(=O)C3ON(c4ccccc4)C(c4ccccc4F)C3C2=O)cc1 (stereo not drawn) do in these assays?
sEH act: 44; Smad3 inh: inactive; sEH inhibitor: inactive

How did N=C(N)SCCSC(=N)N do in these assays?
Smad3 inh: 68

How did NC(=[SH+])[N-]/N=C/c1ccccn1.O=S(=O)(O)O.[Fe] do in these assays?
Smad3 inh: inactive

Results for CCN(CCNC(=O)Nc1ccc(Cl)cc1)c1ccccc1 ?
sEH act: inactive; Smad3 inh: inactive; sEH inhibitor: 86

How did N#C[C@@H](N=Nc1ccccc1C(=O)O)C(N)=O do in these assays?
Smad3 inh: inactive

Results for O=C(Nc1ccc(Cl)cc1)N1CCC(c2nc(-c3cccs3)no2)CC1 ?
Smad3 inh: inactive

What do the screens show for `FC(F)(F)c1cc(NC(=S)N2c3ccccc3-n3cccc3[C@H]2c2cccnc2)cc(C(F)(F)F)c1`?
Smad3 inh: inactive

What do the screens show for `C[C@@H]1C[C@H](C)CN(S(=O)(=O)c2cc(Cl)c(Oc3ccc([N+](=O)[O-])cc3Cl)c(Cl)c2)C1`?
Smad3 inh: inactive

How did CCc1ccc(NC(=O)Nc2ccc3c(c2)N(C)C(=O)CS3)cc1 do in these assays?
sEH act: inactive; Smad3 inh: inactive; sEH inhibitor: 91

How did Cc1cc(N2CCOCC2)nc2ccc(Cc3ccc4nc(N5CCOCC5)cc(C)c4c3)cc12 do in these assays?
Smad3 inh: inactive

How did O=C1C2=C(Nc3cc([N+](=O)[O-])ccc3N2)O[C@H]1c1ccc([C@H]2OC3=C(Nc4ccc([N+](=O)[O-])cc4N3)C2=O)cc1 do in these assays?
Smad3 inh: inactive
